Experimental data: PubChem BioAssay (NCATS)
Records with an inconclusive call do not appear. A call without a number means that no potency is given here. Values without a mark were called inactive. Activity calls are given as the source filed them. Calls come from the whole dose curve; as a rule, active = well fitted inhibition curve with a large enough effect; inconclusive = small, poorly fitted or top-dose-only effect; inactive = no such curve, though single readings can be large or run the other way. Where a SMILES comes first, the peptide text is derived from it.

Tests used:
[1] = system: Zika virus NS2B-NS3 protease (unlinked complex); assay: Primary screen GU Rhodamine qHTS for Zika virus inhibitors: Unlinked NS2B-NS3 protease assay (AID 1347159); details: Recombinant ZIKV NS2B-NS3 protease, Rhodamine110 substrate fluorescence; series mostly up to 107 µM; note: nearly all actives have a fitted effect of over 60% in size
In short: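 Compounds, tested up to 114 microM, were incubated for 15 minutes with 25 nM unlinked NS2B-NS3 protease at pH 8.0. Cleavage of 1.5 microM Rhodamine110 substrate was then followed by fluorescence for 15 minutes.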

[2] = system: Zika virus NS2B-NS3 protease (linked construct); assay: Primary screen NINDS Rhodamine qHTS for Zika virus inhibitors (AID 1347160); details: purified NS2B-NS3 protease, Rhodamine110 substrate fluorescence; series mostly up to 33.1 µM; note: nearly all actives have a fitted effect of over 55% in size
In short: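 Percent inhibition, normalized to uninhibited and enzyme-free controls, is fitted to a 4-parameter Hill equation. Fluorescence change comes from a 15-min cleavage of 1.5 microM bis-peptide Rhodamine110 substrate by 25 nM linked NS2B-NS3 at room temperature.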
Potency is the fitted concentration of half-maximal effect.

SMILES	Potency [1]	Potency [2]	activity change, negative = inhibition [1]
COc1cc([C@@H](O[C@@H]2O[C@H](CO)[C@@H](O)[C@H](O)[C@H]2O)[C@@H]2CO[C@H](c3ccc(O)c(OC)c3)[C@H]2CO)ccc1O	inactive	inactive	
Nc1ncnc2c1C(=O)N(c1ccc(C3CCC(CC(=O)O)CC3)cc1)CCO2 (centres undefined)	inactive	inactive	
COC(=O)C1=COC(O[C@@H]2O[C@H](COC(=O)/C=C/c3ccc(O)cc3)[C@@H](O)[C@H](O)[C@H]2O)C2C(CO)=CCC12 (some centres undefined)	inactive	inactive	
CC(C)=CCc1c(O)cc2oc3cc(C)cc(O)c3c2c1C	20 µM (active)	inactive	
COc1cc(O[C@@H]2O[C@H](CO[C@H]3OC[C@](O)(CO)[C@H]3O)[C@@H](O)[C@H](O)[C@H]2O)cc(OC)c1O	inactive	inactive	
NC1=NC2(c3cc(NC(=O)c4ccc(F)cn4)ccc3F)COCC2CS1 (centres undefined)	inactive	inactive	
CC12CC(O)C(O)C=C1c1cc(O)cc(O)c1C(=O)O2 (centres undefined)	inactive	inactive	
C=C1CC23CC(=O)C4C(CO)(CO)CCCC4(C)C2CCC1C3 (centres undefined)	inactive	inactive	
CCC(C)C(=O)O[C@H]1[C@@H](O[C@H]2O[C@H](CO)[C@@H](O)[C@H](O)[C@H]2O)O[C@H](CO)[C@@H](O)[C@@H]1O (some centres undefined)	inactive	inactive	
COc1cc2c(cc1O)C(c1ccc(O)cc1)C(C)C(C)C2 (centres undefined)	39.8 µM (active)	inactive	
C/C=C(/C)C(=O)OC1C2OC2C2(CO2)C2C3OC(=O)C(C)C3CCC12C (centres undefined)	inactive	inactive	
C[C@H](/C=C/[C@@]1(O)[C@H](C)CC(=O)CC1(C)C)O[C@@H]1O[C@H](CO[C@@H]2OC[C@@H](O)[C@H](O)[C@H]2O)[C@@H](O)[C@H](O)[C@H]1O	inactive	inactive	
C[C@@H]1CC2OC(=O)C3=C2C(CCC3O)[C@@]12C[C@@H](c1ccoc1)OC2=O (some centres undefined)	inactive	inactive	
CC(C)N(CCCNC(=O)Nc1ccc(C(C)(C)C)cc1)C[C@H]1O[C@@H](n2ccc3c(N)ncnc32)[C@H](O)[C@@H]1O	inactive	inactive	
CNC(=O)c1ccc2c(c1)CCO[C@H]2CCN1CCN(c2ccc(C(N)=O)cc2)CC1	inactive	inactive	
COc1ccc(-n2[nH]c3c(cnc4ccccc43)c2=O)cc1	inactive	inactive	
COC(=O)[C@H](Cc1cccc(C(=N)N)c1)[C@@H](C)NC(=O)c1ccc(-c2cc[n+]([O-])cc2)cc1	inactive	inactive	
COc1ccccc1N1CCN(CCCCNC(=O)c2ccc(-c3cscn3)cc2)CC1	inactive	inactive	
COc1cc(Nc2nc3c(s2)CCCC3c2ccccc2)ccc1-n1cnc(C)c1 (centres undefined)		inactive	-0.986% [at 19.1 µM]
Cc1cc(C(=O)N2Cc3cnn(C)c3Nc3ccccc32)ccc1CNC(=O)N1CCN(Cc2cc(O)cc(O)c2)CC1	inactive	inactive	
CC1=C[C@@H]2[C@H]3[C@@H]4O[C@@](C)(CC[C@H]4O)[C@H]3CC(=O)[C@]23C(=O)N[C@@H](CC(C)C)[C@@H]3[C@@H]1C	inactive	inactive	

SMILES	Potency [1]	Potency [2]	activity change, negative = inhibition [1]
COc1ccc(C(=O)CC(=O)O)c2c1C=CC(C)(C)O2	inactive	inactive	
C/C=C1\[C@H](O[C@@H]2O[C@H](CO)[C@@H](O)[C@H](O)[C@H]2O)OC=C(C(=O)O)[C@H]1CC(=O)OCCc1ccc(O)cc1	inactive	inactive	
C=C1CC23CC1CCC2C12OC(=O)C(C)(C(O)CC1O)C2C3C(=O)O (centres undefined)	inactive	inactive	
C=C1C(OC(C)=O)[C@@]23CCC4[C@](C)(C(=O)O)CCC[C@@]4(C)[C@]2(O)CC[C@H]1C3 (some centres undefined)	inactive	inactive	
C[C@H]1/C=C/C=C/C=C/C=C/C=C/[C@@H](O)[C@H](C(=O)O)[C@H](O)C[C@H](O)CCC[C@H](O)C[C@H](O)C[C@H](O)[C@@H](C)C(=O)O[C@@H]1C	inactive	inactive	
COc1cc(O)cc2c1C(=O)OC(C)CCCCCCC2 (centres undefined)	20 µM (active)	14.1 µM (active)	
O=C(O)Cc1cn([C@@H]2O[C@H](CO)[C@@H](O)[C@H](O)[C@H]2O[C@@H]2O[C@H](CO)[C@@H](O)[C@H](O)[C@H]2O)c2ccccc12	inactive	inactive	
C/C=C(\C)C(=O)O[C@H]1C=CC(=O)O[C@H]1/C=C/[C@H](O)[C@@H](C)O	inactive	inactive	
C/C(=C\C(=O)C[C@@]12C(=O)O[C@]3(C)CC[C@H]1C[C@H]23)C(N)=O	inactive	inactive	
Cc1nc2cc(-c3cc(F)cc(C#N)c3)ccc2s1	inactive	inactive	
Cc1ccc(-c2c(-c3nn(C)c4ncnc(N5CCC(N6CCCCC6)C5)c34)cnn2C)cc1 (centres undefined)	inactive	inactive	
CC1(C)COC(=O)[C@@H]1O[C@@H]1O[C@H](CO)[C@@H](O)[C@H](O)[C@H]1O	inactive	inactive	
CCC(C)C(=O)OC[C@H]1O[C@H](O[C@H]2O[C@H](CO)[C@@H](O)[C@H](O)[C@H]2O)[C@H](O)[C@@H](O)[C@@H]1O (some centres undefined)	inactive	inactive	
CC(C)(O)[C@@H]1CC[C@]2(CO)[C@@H](O)CC[C@](C)(O)[C@H]2[C@@H]1O[C@@H]1O[C@H](CO)[C@@H](O)[C@H](O)[C@H]1O	inactive	inactive	
C=C1CC[C@@H]2C(C)(C)CCC[C@@]2(C)[C@@H]1CC/C(=C/C(=O)OC)COC(C)=O	inactive	inactive	
CC1CCC2(C(=O)OC3OC(CO)C(O)C(O)C3O)CCC3(C)C(=CCC4C5(C)CCC(O)C(C)(CO)C5CCC43C)C2C1(C)O (centres undefined)	inactive	inactive	
COC(=O)C1=CO[C@@H](O[C@@H]2O[C@H](CO)[C@@H](O)[C@H](O)[C@H]2O)[C@@H]2C(C)CC(=O)[C@]12O (some centres undefined)	inactive	inactive	
COc1ccc(NC(=O)c2ccc(-c3ccc(C(N)=O)cc3C)cc2)cc1N1CCN(C)CC1	inactive	inactive	
CCN=C1N[C@@H]2[C@@H](O)[C@H](O)[C@@H](CO)O[C@@H]2S1	inactive	inactive	
C=C1CC2C(C)(CCC(=O)O)C(C(C)(C)O)CCC2(C)C2(C(=O)OC)C(=O)C(C)(O)C(=O)C12C (centres undefined)	inactive	inactive	
Cc1cccc(-c2nn3c(c2-c2ccnc4ccc(C(N)=O)cc24)CCC3)n1	inactive	inactive	

SMILES	Potency [1]	Potency [2]	activity change, negative = inhibition [1]
CC(CC12CCCN1C(=O)C1CCCN1C2=O)OC(N)=O (centres undefined)	inactive	inactive	
O=C(OC[C@H]1O[C@H](O[C@H]2CO[C@H](CO)[C@@H](O)[C@@H]2O)[C@H](O)[C@@H](O)[C@H]1O)c1ccccc1	inactive	inactive	
C[C@@H]1CC[C@]2(C(=O)O[C@@H]3O[C@H](CO[C@@H]4O[C@H](CO)[C@@H](O[C@@H]5O[C@@H](C)[C@H](O)[C@@H](O)[C@H]5O)[C@H](O)[C@H]4O)[C@@H](O)[C@H](O)[C@H]3O)CC[C@]3(C)C(=CCC4[C@@]5(C)C[C@@H](O)[C@H](O)[C@@](C)(CO)C5CC[C@]43C)C2[C@H]1C (some centres undefined)	inactive	inactive	
CC1(C)C(=O)CCC2(C)C1C(O)C=C1COC(=O)C12O (centres undefined)	inactive	inactive	
C=C1CCC2C(C)(C(=O)O)CCCC2(C)C1CC/C(C)=C\CO (centres undefined)	inactive	inactive	
O=C(Nc1cc(-c2ccccc2)nn1-c1ccccc1)c1ccc([N+](=O)[O-])cc1	inactive	inactive	
O=C(CCc1ccccc1)c1c(O)c([C@@H]2O[C@H](CO)[C@@H](O)[C@H](O)[C@H]2O)c(O)c([C@@H]2O[C@H](CO)[C@@H](O)[C@H](O)[C@H]2O)c1O	inactive	inactive	
CC(C)[C@](O)(c1ccc2cc(OC(F)F)c(OC(F)F)cc2c1)c1cn[nH]n1	inactive	inactive	
CCOC(=O)COc1ccc2c(c1)C[C@@H](NC[C@H](O)c1cccc(Cl)c1)CC2	inactive	inactive	
CC(C)C1NC(=O)CNC(=O)C2CCCN2C(=O)C(Cc2c[nH]c3ccccc23)NC(=O)CNC(=O)C(Cc2ccc(O)cc2)NC(=O)CNC1=O (centres undefined) (cyclo(GVGYGWP); configuration not given here)	inactive	inactive	
Oc1ccccc1-c1cc(-c2ccccc2F)[nH]n1	inactive	inactive	
C=C(C)C1CCC2(C(=O)OC3OC(COC4OC(CO)C(O)C(O)C4O)C(OC4OC(C)C(O)C(O)C4O)C(O)C3O)CCC3(C(=O)O)C(CCC4C5(C)CCC(=O)C(C)(C)C5CCC43C)C12 (centres undefined)	inactive	inactive	
CC1(C)OC(=O)CC(O)C2(C)C1CC(=O)C1(C)C2C(O)CC2(C)C(c3ccoc3)OC(=O)C3OC321 (centres undefined)	inactive	inactive	
COc1cc(O)cc(C)c1C(=O)OC1C(CO)OC(n2ccc(=O)[nH]c2=O)C1OC(C)=O (centres undefined)	inactive	inactive	
C/C=C(/C)C(=O)OC1C(OC(C)=O)C23C(O)OC4(CCC5C6(C)CCC(OC7OC(C(=O)O)C(O)C(OC8OC(CO)C(O)C(O)C8OC8OC(C)C(O)C(O)C8OC8OCC(O)C(O)C8O)C7OC7OC(CO)C(O)C(O)C7O)C(C)(C)C6CCC5(C)C4(C)CC2OC(C)=O)C3CC1(C)C (centres undefined)		inactive	-1.79% [at 19.1 µM]
COc1ccc(C2COc3cc(O)ccc3C2)c(O)c1OC (centres undefined)	inactive	inactive	
COC(=O)[C@]1(C)CCC[C@@]2(C)[C@@H]3CC[C@@H]4C[C@@]3(CC[C@@H]21)C[C@H]4C(=O)O	inactive	inactive	
CC1=C2C(=O)C=C(CO[C@@H]3O[C@H](CO)[C@@H](O)[C@H](O)[C@H]3O)[C@@H]2[C@H]2OC(=O)[C@H](C)[C@@H]2[C@@H](O)C1	inactive	inactive	
CC1=CC(=O)CC(C)(C)C1CCC(C)O[C@@H]1O[C@H](CO)[C@@H](O)[C@H](O)[C@H]1O (some centres undefined)	inactive	inactive	
CC1(C)OC(=O)C=C[C@@]2(C)C1CC(=O)[C@]1(C)C2CC[C@@]2(C)[C@H](c3ccoc3)OC(=O)[C@H]3O[C@]321 (some centres undefined)	inactive	inactive	
